MEX-5 binding – C. elegans MEX-5 TCR-2 RNA binding activity. 300,000 compounds, 0.38% hits. Q9XUB2. activity score (negative = inhibition of binding), % at 10 µM. MEX-5/FITC-TCR2 RNA binding, fluorescence polarization; active compounds read low;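 active = inhibition past about -25% in most replicates, and total fluorescence under double the plate's negative control median, limit read from the data; inconclusive = replicates evenly split on the limit, or fluorescence at least double controls; inactive = too little inhibition in most replicates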
E coli Lon inh – E. coli protease La inhibition; P0A9M0; AID 602123; 360,000 compounds, 0.42% hits; purified E. coli Lon protease, fluorescence polarization; inhibition, % at 7.94 µM; in the data active = inhibition above about 13%, passing the limit was not always enough
GLD-1 RNA inh – GLD-1-TGE RNA interaction inhibition (C. elegans); Q17339; purified GLD-1 + fluorescein TGE RNA, fluorescence polarization; inhibition, % at 5.96 µM; 320,000 compounds, 0.44% hits; AID 2280;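 active = percent inhibition above a per-plate cutoff, the plate mean of test compounds plus 3 SD, cut at about 30% in these data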
MCL1 BIM primary – inhibitors of human MCL1 binding to BIM-BH3 peptide; Q07820; GST-MCL1 / FITC-Bim-BH3 fluorescence polarization; inhibition, % at 10.9 µM; 320,000 compounds, 0.68% hits; AID 2057;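 active = inhibition above the mean inhibition of all tested compounds plus 3 SD, set per campaign, cut at about 40% in these data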;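 note: higher means more loss of mP so more displacement of Bim peptide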
EBV gp42 block – blocks Epstein-Barr virus glycoprotein 42 binding; 220,000 compounds, 0.42% hits; inhibition, % (tested at 21.74 µM); Fluorescence polarization binding assay, mP read-out; AID 1085; in the data active = inhibition above about 50%
Target sequence (Q1HVG2 whole entry, looked up): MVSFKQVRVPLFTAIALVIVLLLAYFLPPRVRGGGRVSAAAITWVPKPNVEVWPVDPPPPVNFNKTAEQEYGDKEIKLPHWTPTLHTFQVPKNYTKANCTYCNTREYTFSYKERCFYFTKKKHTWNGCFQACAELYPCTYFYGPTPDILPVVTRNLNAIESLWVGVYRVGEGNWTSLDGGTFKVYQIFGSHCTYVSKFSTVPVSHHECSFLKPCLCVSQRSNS
BCLXL inh – blocks human Bcl-xL binding to Bim BH3 peptide; Q07817; GST-Bcl-xL / FITC-Bim BH3 peptide fluorescence polarization; inhibition, % at 10.9 µM; 320,000 compounds, 0.7% hits; AID 2129;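 active = inhibition above the mean of all tested compounds plus 3 SD, cutoff set per campaign, cut at about 30% in these data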;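 note: inhibitors lower millipolarization by displacing the labeled peptide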
Target sequence (Q07817 whole entry, looked up): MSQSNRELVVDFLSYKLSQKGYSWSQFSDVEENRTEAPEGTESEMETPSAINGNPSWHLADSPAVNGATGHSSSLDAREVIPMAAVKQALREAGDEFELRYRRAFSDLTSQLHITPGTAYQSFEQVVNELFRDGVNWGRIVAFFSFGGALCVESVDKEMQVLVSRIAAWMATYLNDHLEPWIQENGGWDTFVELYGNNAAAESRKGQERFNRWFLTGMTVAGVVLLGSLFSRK
Bcl-xL conf – counter-screen for MCL1 inhibitors: confirmation of human Bcl-xL inhibitors | shares compounds with MCL1 BIM primary | GST-Bcl-xL / FITC-Bim BH3 peptide FP binding | inhibition, % at 10.9 µM | 1,700 compounds, 54% hits | AID 2166;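 active = inhibition above a cutoff equal to the mean inhibition of all tested compounds plus 3 SD, cut at about 30% in these data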
MCL1 BIM confirm – MCL1-BIM-BH3 interaction inhibition, confirmation | AID 2168 | 1,700 compounds, 61% hits | inhibition, % at 10.9 µM | shares compounds with MCL1 BIM primary | GST-MCL1 / FITC-Bim-BH3 fluorescence polarization;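 active = inhibition above the average of all tested compounds plus 3 SD, cut at about 40% in these data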
Numbers stand for hits; . = inactive; ? = inconclusive; / = no result shown; + = active, no number. A selection: hits, their analogues and other compounds. The true share with any hit is near 1.5%.

SMILES | MEX-5 binding | E coli Lon inh | GLD-1 RNA inh | MCL1 BIM primary | EBV gp42 block | BCLXL inh | Bcl-xL conf | MCL1 BIM confirm
O=C1C(=Cc2ccc(Br)o2)C(=O)c2ccccc21 | / | . | . | 92.0 | 65.5 | 47.5 | 42.8 | 63.9
Cc1ccc([N+](=O)[O-])cc1NC(=O)C(C)N1CCCCC1 (stereo not given) | . | . | . | . | . | . | / | /
Cn1cc(Br)c(C(=O)NNC(=O)Cc2ccc(Cl)cc2)n1 | . | . | . | . | / | . | / | /
CC1CCN(CC(=O)NCc2ccco2)CC1 | . | . | . | 67.6 | . | . | . | .
CC(=O)N1c2ccc(S(=O)(=O)N3CCCC(C(=O)Nc4ccc(C)cc4)C3)cc2CC1C (stereo not given) | / | . | / | / | / | / | / | /
O=C(O)c1cc(O)c2c(c1)C(=O)c1cccc(O)c1C2=O | -27.7 | . | 89.4 | 146.6 | . | 114.3 | 117.6 | 144.3
CCNC(=O)CSc1nc2sccc2c(=O)n1-c1ccccc1 | . | . | . | . | / | . | / | /
S=c1[nH]nc(-c2ccccn2)n1/N=C/c1ccccc1 | . | . | . | . | . | . | / | /
CCc1cc2c(cc3c(=O)n(CC(=O)NCCCN4CCCCCC4)nc(CC)n32)s1 | . | . | . | . | / | . | / | /
Cc1cccc(Nc2c([N+](=O)[O-])ccc3nonc23)c1C | . | . | / | / | / | / | / | /
CN(c1ncc(C(F)(F)F)cc1Cl)N1C(=O)c2cccc(N)c2C1=O | . | . | 84.2 | 62.0 | 57.3 | 58.7 | 47.4 | 65.6
Cc1ccc([C@@H]2C3COCC=C3C(C#N)=C(N)C2(C#N)C#N)o1 (stereo not given in full) | . | 69.1 | 77.7 | 104.9 | . | 96.5 | 71.2 | 73.9
CCC(C)[C@H](NC(=O)OC(C)(C)C)C(=O)N/N=C/c1cccc2nccnc12 (stereo not given in full) | . | . | . | . | . | . | / | /
COc1ccccc1NS(=O)(=O)c1ccc(N/N=C/c2ccccc2OCC(=O)O)c([N+](=O)[O-])c1 | . | . | 94.2 | 140.6 | . | 135.8 | 184.5 | +
O=Cc1cccc(OC(=O)/C=C/c2ccco2)c1 | . | . | . | 49.8 | / | . | . | 52.2
Cc1cc2ncn(/N=C/c3ccc([N+](=O)[O-])s3)c2cc1C | . | . | . | . | . | . | / | /
Cc1ccc(C(=O)NNC(=O)c2ccc(S(=O)(=O)N3CCCCC3)cc2)cc1 | / | . | . | / | / | / | / | /
CCCc1cc(=O)oc2c3c(c(Cl)cc12)OCN(CCCO)C3 | . | / | 47.5 | 89.1 | / | 76.0 | 55.4 | 82.0
NC(=O)c1c(NC(=O)C2CCCO2)sc2c1CCCCC2 (stereo not given) | . | . | . | 42.6 | . | 33.0 | . | .
CCn1cnc2cc(NCc3ccc(Br)cc3)ccc21 | . | / | . | . | / | . | / | /
CN(CCc1ccccc1)C(=O)c1ccc(NC(=O)Cc2ccc(NC(=O)C3CCN(C(=O)C4CCC4)CC3)cc2)cc1 | / | . | / | / | / | / | / | /
O=C(CN1C(=O)C2CCCCN2C(=O)c2ccccc21)N1CCCc2ccccc21 (stereo not given) | . | . | . | . | . | . | / | /
Oc1cccc(O)c1O | / | / | . | 62.7 | / | . | . | 41.8
CC(=O)NN1C(=O)/C(=C\c2ccc(Br)o2)SC1=S | . | . | . | 70.9 | . | 33.4 | . | .
Nc1cc2c(cc1[N+](=O)[O-])OCO2 | . | . | . | 43.9 | . | . | 41.2 | 78.0
SMILES | MEX-5 binding | E coli Lon inh | GLD-1 RNA inh | MCL1 BIM primary | EBV gp42 block | BCLXL inh | Bcl-xL conf | MCL1 BIM confirm
CC(=O)Nc1ccc(NC(=O)C2CCCN(S(=O)(=O)c3ccc(-n4cnnn4)cc3)C2)cc1 (stereo not given) | . | . | . | . | / | . | / | /
CC[C@]12CCCN3CCc4c(n(c5ccccc45)[C@](O)(C(=O)OC)C1)[C@@H]32 | / | . | . | . | / | . | / | /
CCCC1Nc2ccc(C(=O)O)cc2C2C=CCC12 (stereo not given) | -48.8 | . | . | 87.4 | . | 48.9 | . | .
O=C(NNC(=O)c1ccccc1F)c1cccc(-n2cccc2)c1 | . | . | . | 65.4 | / | . | . | 91.9
COCCn1cc(-c2csc(N)n2)c2ccccc21 | . | . | . | 60.0 | / | 54.1 | . | .
O=C(CSc1nnc(-c2ccccc2F)o1)NC(=O)Cc1ccccc1 | / | . | . | . | / | . | / | /

Bioassay records deposited in PubChem by several laboratories.
